Source: PubChem BioAssay
Sfp inh: blocks B. subtilis Sfp PPTase activity. AID 1490. Potency, µM, for the others: largest response in the series, negative = inhibition, most hits filed as inhibitors. actives 3.5% (n = 310,000). Biochemical Sfp PPTase activity, qHTS. Q9F4F7;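 note: the enzyme is Sfp with the accession as filed and its product quenches rhodamine fluorescence; 0% = enzyme reaction without inhibitor and -100% = no enzyme wells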
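Sfp 15 nM + cpd, 15 min RT; start w/ rhodamine-CoA 5 uM, BHQ-2-YbbR 12.5 uM (final); 50 mM Hepes pH 7.6, 10 mM MgCl2, 0.01% NP-40, 0.01% BSA; read 525/598 nm at 0 and 30 min.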
PLK1 PBD block: inhibitors of human PLK1 polo-box domain binding | Potency, µM, for the others: max response, negative = inhibition, usual class: inhibitors | AID 720504 | actives 2.8% (n = 360,000) | P53350 | Plk1 PBD binding of FITC phosphopeptide, fluorescence polarization; note: series mostly up to about 57 µM; nearly all actives have a fitted effect of over 65% in size
VDR inhibitor: inhibitors of human vitamin D receptor; VDR-SRC2-3 peptide fluorescence polarization, 2 h; Potency, µM, without a hit: max response, negative = inhibition, usual class: inhibitors; actives 0.93% (n = 400,000); AID 504847
Target sequence (P11473 whole entry, looked up): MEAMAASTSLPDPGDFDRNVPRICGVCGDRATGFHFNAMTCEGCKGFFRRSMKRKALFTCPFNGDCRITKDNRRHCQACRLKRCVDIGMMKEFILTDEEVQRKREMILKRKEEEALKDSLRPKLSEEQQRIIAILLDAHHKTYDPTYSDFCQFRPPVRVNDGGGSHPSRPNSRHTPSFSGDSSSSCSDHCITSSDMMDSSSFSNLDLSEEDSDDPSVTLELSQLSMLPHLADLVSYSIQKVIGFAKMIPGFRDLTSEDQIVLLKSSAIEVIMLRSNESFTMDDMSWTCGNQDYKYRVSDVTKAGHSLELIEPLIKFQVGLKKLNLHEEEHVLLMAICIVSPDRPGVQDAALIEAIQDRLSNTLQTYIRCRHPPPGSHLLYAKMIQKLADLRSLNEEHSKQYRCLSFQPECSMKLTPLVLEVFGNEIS
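Two reagent solutions held at 4 deg C in the dark were dispensed, compounds pinned at 23 nl, and the mixture incubated 2 h at room temperature. Read-out: fluorescence polarization of VDR–SRC2-3 peptide binding.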
12-LOX inh: blocks human arachidonate 12S-lipoxygenase; P18054; purified 12hLO, xylenol orange hydroperoxide absorbance; Potency, µM (series often up to 108 µM), inactives show at the top dose activity change, negative = inhibition, most hits filed as inhibitors; actives 1.1% (n = 580,000); AID 1671190
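Purified human 12hLO at 150 nM in 25 mM Hepes, 0.01% Triton X-100, pH 7.0, preincubated 15 min at room temperature with compound. Reaction started with 40 uM arachidonic acid, 30 min at room temperature. Hydroperoxide measured by Fe-xylenol orange, 573/405 nm absorbance ratio.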
* hit, by the source's call; ! = repeats disagree; [ ] = another dose, or the depositor's remark. In the library only some 4.2% were active in any assay of this set; here they are far more common. Calls come from the whole dose curve; as a rule, active = well fitted curve in the direction sought with a large enough effect; inconclusive = small, poorly fitted or top-dose-only effect, or another doubt; inactive = no such curve, though single readings can be large; an effect the other way counts as inactive or inconclusive. Unless noted, % is set by controls: 0 for no effect and ±100 for the full control effect; potency is the fitted concentration of half-maximal effect.

Screening COc1ccc(/C=C/c2cc(OC)cc(=O)o2)cc1 returned Sfp inh 21% and VDR inhibitor 12%.
For Cc1cc(C)c(NC(=O)COc2ccccc2C(=O)Nc2ccc3c(c2)oc2ccccc23)c(C)c1 the results were Sfp inh 1%, PLK1 PBD block -3%, VDR inhibitor 23% and 12-LOX inh -4%.
For O=S(=O)(N1CC=C(c2c[nH]c3cc(F)ccc23)CC1)N1CCCCCC1 the results were 12-LOX inh 16µM*.
CCO/C=C1\C(=O)N(c2ccccc2)C(=O)c2ccccc21 was read as Sfp inh -10%, PLK1 PBD block -19% and VDR inhibitor -15%.
`COC(=O)C1=C(C)N(Cc2ccccc2)C(=S)NC1c1cccc(OC)c1` (stereo not given) gave 12-LOX inh 32µM*.
Screening O=C1C=CC(=O)N1c1ccc2c(c1)Cc1cc(F)ccc1-2 returned PLK1 PBD block inconclusive, VDR inhibitor inconclusive and 12-LOX inh -12%.
For COc1ccccc1C(CNC(=O)c1cccc(S(=O)(=O)Nc2ccc(F)cc2)c1)N1CCCC1 (stereo not given) the results were PLK1 PBD block -3%, VDR inhibitor -10% and 12-LOX inh inconclusive.
For COc1ccc(NC(=O)C2CCCCN2N)cc1OC (stereo not given) the results were Sfp inh -8%, PLK1 PBD block 27µM*, VDR inhibitor -13% and 12-LOX inh 5%.
`CCCCCCNC(=O)Nc1ccc(S(=O)(=O)Nc2ccc(CCNC[C@H](O)COc3ccc(O)cc3)cc2)cc1` gave Sfp inh 25µM*.
Screening CCn1c(CC(=O)Nc2ccccc2F)nnc1SCC(=O)Nc1nnc(C)s1 returned Sfp inh 22%, PLK1 PBD block -1%, VDR inhibitor 12% and 12-LOX inh 22%.
For CCN(CC)c1ccc(NC(=S)NC(=O)C2CCC2)cc1 the results were Sfp inh 5%, PLK1 PBD block -12%, VDR inhibitor -9% and 12-LOX inh inconclusive.
COc1ccc(-c2nn(-c3ccccc3)cc2C(=O)NCCN2CCOCC2)cc1 was read as 12-LOX inh -5%.
For Cc1nn(-c2ccccc2)c(Cl)c1/C=C1\SC(=S)N(CCCCCC(=O)O)C1=O the results were Sfp inh -4%, PLK1 PBD block 24µM*, VDR inhibitor inconclusive and 12-LOX inh -24%.
For Cc1ccc2c(C)c(C(=O)Nc3c(C)n(C)n(-c4ccccc4)c3=O)oc2c1 the results were Sfp inh 2%, PLK1 PBD block -7%, VDR inhibitor 5% and 12-LOX inh 0%.
`CCOC(=O)C1CCN(C(=O)Cn2nc(CC)n3cccc3c2=O)CC1` gave Sfp inh 19%, PLK1 PBD block 27µM*, VDR inhibitor inconclusive and 12-LOX inh 1%.
O=C(O)CCC(=O)Nc1ccc(NC(=O)c2ccc(Cl)cc2Cl)c(Cl)c1 was read as Sfp inh 5%, PLK1 PBD block 21µM*, VDR inhibitor -11% and 12-LOX inh -4%.
Screening O=[N+]([O-])/C=C\c1ccc(N2CCOCC2)cc1 returned PLK1 PBD block 30µM*, VDR inhibitor 25µM* and 12-LOX inh 0%.
CCOc1ccc(C(=O)OC(C)C(=O)N2CCN(Cc3ccccc3)CC2)cc1 (stereo not given) was read as PLK1 PBD block 2%, VDR inhibitor -8% and 12-LOX inh -3%.
`O=[N+]([O-])c1cc(Cl)cc(/C=N/Nc2nc3ccccc3s2)c1O` gave Sfp inh 0%, PLK1 PBD block 27µM*, VDR inhibitor -20% and 12-LOX inh inconclusive.
For COc1ccccc1NC(=O)CSc1nc2ccccc2n1C(C)=O the results were Sfp inh -9%, PLK1 PBD block -14%, VDR inhibitor -5% and 12-LOX inh 16%.
Screening COc1ccc(C2NCCc3c2[nH]c2ccccc32)cc1COc1ccc(F)cc1 (stereo not given) returned Sfp inh 45µM*, PLK1 PBD block -14%, VDR inhibitor -5% and 12-LOX inh inconclusive.
For CCOc1ccc(C(=O)/C=C/c2ccc(OC)c(OC)c2)cc1 the results were Sfp inh -22%, PLK1 PBD block -1%, VDR inhibitor -25% and 12-LOX inh -8%.
Screening Cc1ccc(-c2nc3ncccn3c2NC2CCCC2)o1 returned Sfp inh -3%, PLK1 PBD block -7%, VDR inhibitor -17% and 12-LOX inh inconclusive.
Screening Cc1ccccc1-n1c(Cn2c(=O)sc3ccccc32)nnc1SCC(=O)NCC1CCCO1 (stereo not given) returned Sfp inh 13%, PLK1 PBD block 21µM*, VDR inhibitor -7% and 12-LOX inh -27%.
CCc1nnc(NC(=O)CSc2nc(C)nc3c2c(=O)n(C)c(=O)n3C)s1 was read as Sfp inh -4%, PLK1 PBD block -5%, VDR inhibitor -4% and 12-LOX inh 2%.
O=C1NC(=S)S/C1=C\C=C\c1ccc([N+](=O)[O-])o1 was read as Sfp inh 45µM*, PLK1 PBD block 21µM*, VDR inhibitor 16% and 12-LOX inh inconclusive.
Screening N#CC1=C(N)OC2=C(C(=O)CC(c3ccc(Cl)cc3)C2)C1c1ccccc1Cl (stereo not given) returned 12-LOX inh 16µM*.
Screening C#CCCC(=O)c1ccccc1/C=[N+](\[O-])c1ccccc1 returned PLK1 PBD block -29%, VDR inhibitor -10% and 12-LOX inh inconclusive.
`Cc1ccc(-c2nn(-c3cccc(F)c3)cc2CN2CCN(c3ccccn3)CC2)o1` gave Sfp inh 40µM*, PLK1 PBD block -18%, VDR inhibitor -33% and 12-LOX inh 8.9µM*.
For O=[N+]([O-])c1cccc(CN2CCN(S(=O)(=O)Cc3ccccc3)CC2)c1 the results were Sfp inh 9%, PLK1 PBD block -3%, VDR inhibitor 1% and 12-LOX inh inconclusive.
Screening COc1ccccc1NS(=O)(=O)c1cc(NC(=O)C(C)NC(N)=O)ccc1N1CCCC1 (stereo not given) returned PLK1 PBD block 13µM*, VDR inhibitor inconclusive and 12-LOX inh inconclusive.
Screening O=[N+]([O-])c1cccc(S(=O)(=O)c2ccc(NCCO)c([N+](=O)[O-])c2)c1 returned Sfp inh 5%, PLK1 PBD block 13µM*, VDR inhibitor inconclusive and 12-LOX inh inconclusive.
Screening Cc1cccc(NC(=O)c2sc3nc(N4CCOCC4)c4c(c3c2N)CC(C)(C)OC4)c1 returned VDR inhibitor 4% and 12-LOX inh -28%.
`O=C(OCC(=O)N1N=C(c2ccc(Cl)cc2)CC1c1ccco1)c1cccnc1` (stereo not given) gave PLK1 PBD block -30%, VDR inhibitor 40µM* and 12-LOX inh -58%.
`COc1ccc(CNS(=O)(=O)NCc2ccccc2F)cc1` gave Sfp inh 4%, PLK1 PBD block -6%, VDR inhibitor 2% and 12-LOX inh -10%.
O=C(NC1CCCC1)C(c1ccncc1)N(Cc1cccs1)C(=O)c1csnn1 (stereo not given) was read as Sfp inh 20µM*, PLK1 PBD block -22%, VDR inhibitor -14% and 12-LOX inh 0%.
For Cc1ccc(CNC(=O)c2ccc(Cn3c(=O)c4ccccc4n(CC(=O)Nc4c(C)cc(C)cc4C)c3=O)cc2)cc1 the results were VDR inhibitor -20% and 12-LOX inh inconclusive.
`CCN(CC)C(=O)C(NC(=O)c1cccc(OC)c1)C1CCN(C(=O)c2ccc3c(c2)OCO3)CC1` (stereo not given) gave 12-LOX inh 24%.
For COc1cc2[nH]c(=O)c(C(=O)NCCCN3CCCCC3)c(O)c2cc1OC the results were Sfp inh 13%, PLK1 PBD block -4%, VDR inhibitor -5% and 12-LOX inh 36%.
For c1ccc(-c2noc(CN3CCN(c4cnccn4)CC3)n2)cc1 the results were Sfp inh 1%, PLK1 PBD block 13µM*, VDR inhibitor -10% and 12-LOX inh 20%.
